Compound activity as filed in PubChem BioAssay.
Sampled rows, rich in hits. Any-hit rate of the full collection: about 7.3%.
HCMV inh = human cytomegalovirus inhibition; HFF cells, HCMV-luciferase reporter, 72 h; stronger effect = lower value; activity change, negative = inhibition, % at 57.5 µM; 410,000 compounds, 4.5% hits; AID 1259415; in the data active means activity change below about -60%; inconclusive means no clear call, values can overlap the other calls; inactive means above about -39%
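Human foreskin fibroblasts infected with luciferase-reporter HCMV at MOI 1 PFU/cell, compounds at two doses. Luciferase measured 72 h post infection; normalized to buffer-only basal and Salinomycin (10uM) controls.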
HCV inh = inhibitors of hepatitis C virus infection; Huh7.5.1 HCVcc-Cre infection, luciferase reporter, 44 h; Potency, µM (top dose mostly 41.8 µM), most hits filed as inhibitors; 340,000 compounds, 3.4% hits; AID 651820
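Cells seeded at 1,000/well and cultured 4 h, then compounds added followed by HCVcc-Cre virus (~0.5 moi). After 44 h further culture, luciferase substrate was added, plates held 15 min at room temperature, and luminescence read for 15 sec.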
AmpC inh detg = inhibitors of E. coli AmpC beta-lactamase with detergent; AID 485294; Potency, µM (highest dose often 114 µM), hits mostly inhibitors; AmpC hydrolysis of nitrocefin, absorbance 480 nm, 0.01% Triton; 370,000 compounds, 0.041% hits; further: nearly all actives have a fitted effect of over 25% in size
Target sequence (P00811 whole entry, looked up): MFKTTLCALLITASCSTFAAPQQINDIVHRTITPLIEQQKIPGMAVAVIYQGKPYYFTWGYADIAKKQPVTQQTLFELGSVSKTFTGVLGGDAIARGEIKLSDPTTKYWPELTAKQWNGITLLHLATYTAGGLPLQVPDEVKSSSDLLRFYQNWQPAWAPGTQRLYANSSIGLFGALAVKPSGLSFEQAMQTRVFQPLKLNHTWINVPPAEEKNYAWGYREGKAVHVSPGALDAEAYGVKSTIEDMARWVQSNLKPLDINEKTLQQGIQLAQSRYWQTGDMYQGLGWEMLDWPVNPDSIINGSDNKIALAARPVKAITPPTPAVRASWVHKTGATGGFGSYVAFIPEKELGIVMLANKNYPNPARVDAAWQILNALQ
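AmpC (5.3 nM in the dispensed reagent) in 20 mM phosphate pH 7.0 with 0.01% (detergent screen) or 0.0001% Triton X-100 was preincubated with compounds for 15 min at room temperature. Nitrocefin was then added from an 800 uM solution, and hydrolysis was followed at 480 nm.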
FMDV antiviral = foot and mouth disease virus antiviral activity; FMDV antiviral cell-based qHTS; Potency, µM (highest dose often 57.9 µM), most hits filed as inhibitors; 410,000 compounds, 1.2% hits; calls by dose curve; tested in HEK293T cells; further: read-out not given here; nearly all actives have a fitted effect of over 45% in size
AmpC no deterg = inhibitors of E. coli AmpC beta-lactamase without detergent | P00811 | AmpC nitrocefin hydrolysis, absorbance 480 nm, 0.0001% Triton | Potency, µM (highest dose often 57.1 µM), hits mostly inhibitors | 330,000 compounds, 0.52% hits | AID 485341; further: nearly all actives have a fitted effect of over 20% in size
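AmpC (5.3 nM in the dispensed reagent) in 20 mM phosphate pH 7.0 with 0.01% (detergent screen) or 0.0001% Triton X-100 was preincubated with compounds for 15 min at room temperature. Nitrocefin was then added from an 800 uM solution, and hydrolysis was followed at 480 nm.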
HCV inh confirm = confirmation of hepatitis C virus inhibitors; shares compounds with HCV inh; HCVcc-Cre infectious virus cell assay, luciferase, inhibition; Potency, µM (series often up to 41.8 µM), hits mostly inhibitors; 640 compounds, 78% hits; AID 720575; further: nearly all actives have a fitted effect of over 80% in size
HCV host tox = counter-screen for HCV inhibitors: host cell cytotoxicity | shares compounds with HCV inh | 640 compounds, 22% hits | Potency, µM (highest dose often 41.8 µM), most hits filed as inhibitors | HCV host cell line cytotoxicity counterscreen | AID 720576;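 further: 44 h compound exposure; nearly all actives have a fitted effect of over 55% in size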
Large screens that a line does not name were inactive (follow-up assays come after a bar, where shown). Unless noted, the call rests on the fitted dose curve; in most records, active means well fitted curve in the direction sought with a large enough effect; inconclusive means small, poorly fitted or top-dose-only effect, or another doubt; inactive means no such curve, though single readings can be large; an effect the other way counts as inactive or inconclusive.

CS(=O)(=O)N1CCN=C1SCc1cccc(F)c1	none
Cc1ccc2nc(-c3ccccc3O)c(Nc3ccccc3C)n2c1	none (no result: HCV inh, AmpC no deterg)
Cc1ccc(NC2=C/C(=N\S(=O)(=O)c3cccs3)c3ccccc3C2=O)c(C)c1	HCV inh 5.6µM, FMDV antiviral 25µM, AmpC no deterg inconclusive (no result: HCMV inh) | HCV inh confirm 2.5µM | HCV host tox 3.5µM
O=C(OCC12CC3CC(CC(C3)C1)C2)c1ccc(NCc2cc(O)ccc2O)cc1	HCMV inh -77, HCV inh 1.6µM, FMDV antiviral 18µM (no result: AmpC inh detg, AmpC no deterg) | HCV inh confirm 4µM | HCV host tox 10µM
Cc1onc(-c2c(F)cccc2Cl)c1C(=O)Oc1ccccc1	none (no result: HCV inh, AmpC inh detg, AmpC no deterg)
Cc1nn2c(NCCCN(C)C)c3c(nc2c1-c1ccccc1)CCCC3	HCV inh 2µM | HCV inh confirm 7µM | HCV host tox inactive
C=CCNc1nc(N)c([N+](=O)[O-])c(Nc2ccccc2OC)n1	HCV inh 6.3µM | HCV inh confirm 22µM | HCV host tox inactive
CCn1c(-c2ccc(S(=O)(=O)N3CCOCC3)cc2)csc1=Nc1ccc(C)c(Cl)c1	FMDV antiviral inconclusive (no result: HCV inh)
CSc1ncnc2c1ncn2CCCNCCc1ccccn1	none (no result: HCV inh, AmpC inh detg, AmpC no deterg)
c1ccc2c(c1)[nH]c1c(C3=NCCC3)nccc12	none (no result: HCV inh, AmpC inh detg, FMDV antiviral, AmpC no deterg)
CN1CCc2nc(SCC(=O)Nc3cccc(F)c3)c(C#N)c(-c3cccs3)c2C1	HCV inh inconclusive | HCV inh confirm inconclusive | HCV host tox inactive
O=C1CSC(c2ccccc2O)N1Cc1ccccc1 (stereo not given)	none
CN1CCN(c2ccc([N+](=O)[O-])cc2C(=O)c2ccc(Br)cc2)CC1	HCMV inh inconclusive
CCn1c(Cl)c(C=O)s/c1=N\S(=O)(=O)c1ccccc1	HCMV inh inconclusive, HCV inh 3.2µM, FMDV antiviral inconclusive | HCV inh confirm 20µM | HCV host tox 11µM
CCc1ccccc1NC(=O)CCc1nc(-c2cccs2)no1	none
O=C(CCl)Nc1ccc(-c2ccccc2)cc1	HCV inh 3.2µM, FMDV antiviral 22µM | HCV inh confirm 6.3µM | HCV host tox 8.9µM
Cc1ccccc1NC(=O)COC(=O)c1ccc(CSc2ccc(Cl)cc2)cc1	none
COC(=O)C1=C(C)N(Cc2ccccc2)C(=S)NC1c1ccc(Cl)cc1 (stereo not given)	none (no result: HCV inh, AmpC inh detg, FMDV antiviral, AmpC no deterg)
CCC(CO)Oc1cc(NC(=O)c2ccc(C)cc2)c2ncn(C(C)C)c2c1 (stereo not given)	HCV inh inconclusive | HCV inh confirm inconclusive | HCV host tox inactive
CCOc1ccc(NC(=O)N2CCC(CN3CCCCCC3)CC2)cc1	none (no result: HCV inh, AmpC no deterg)
C/C(=N\NC(=O)CNC(=O)C(c1ccccc1)c1ccccc1)c1ccccc1	none
CCN(CC)S(=O)(=O)c1ccc(Oc2ccc(S(=O)(=O)N(CC)CC)cc2)cc1	HCV inh 2.8µM, FMDV antiviral inconclusive | HCV inh confirm 2.5µM | HCV host tox 2.8µM
CC1(C)SC(=S)N(/N=C/c2cccnc2)C1N(O)C(=O)NC1CCCCC1 (stereo not given)	HCV inh 7.9µM | HCV inh confirm 11µM | HCV host tox inactive
CC(=O)Nc1ccc(Nc2cc(C(C)C)nc3c(-c4ccccc4)c(C)nn23)cc1	HCMV inh inconclusive, HCV inh 2.5µM, FMDV antiviral inconclusive | HCV inh confirm 14µM | HCV host tox inactive
Cc1ccccc1-c1nc(CN2CCC(C(=O)NCCCN3CC(C)CC(C)C3)CC2)c(C)o1 (stereo not given)	HCV inh 1.3µM | HCV inh confirm 1.4µM | HCV host tox inconclusive
CC(NCc1ccccc1Cl)C(O)c1ccccc1 (stereo not given)	none (no result: FMDV antiviral)
CCn1c(=O)c2cc(C(=O)Nc3ccccc3OC)sc2c2ccccc21	HCV inh inconclusive | HCV inh confirm 14µM | HCV host tox inactive
CN1/C(=C\C=C(C#N)C#N)C(C)(C)c2ccccc21	none
O=C(O)c1ccccc1C(=O)NC1CCCCNC1=O (stereo not given)	none
CCN(CC)S(=O)(=O)c1ccc(N2CCc3cc(OC)c(OC)cc3C2)nc1	HCV inh inconclusive
CCn1nc(/C=C/c2ccccc2)nc2c(=O)n(C)c(=O)nc1-2	HCMV inh -96, HCV inh 2.5µM, FMDV antiviral 2.5µM | HCV inh confirm 5.6µM | HCV host tox 7µM
Cc1cc(C)c(C(=O)C(C)OC(=O)C2=COCCO2)cc1C (stereo not given)	none
O=C(Nc1ccn(-c2ccccc2)n1)c1ccccc1Br	none
Cc1ccc(CSC2=Nc3ccccc3C3=NC(CC(=O)NCc4cccs4)C(=O)N23)c(C)c1 (stereo not given)	FMDV antiviral inconclusive (no result: HCV inh, AmpC no deterg)
CCOc1ccc(NC(=O)CN(C)Cc2cc(=O)n3c(-c4ccccc4)csc3n2)cc1OCC	HCV inh 6.3µM, AmpC inh detg inconclusive | HCV inh confirm inconclusive | HCV host tox inactive
COc1ccc(Nc2ccc3c(c2)=NC2(CCCCC2)[N+]=3[O-])cc1	HCMV inh -98, HCV inh 5µM, FMDV antiviral inconclusive | HCV inh confirm 18µM | HCV host tox 16µM
O=C(Nc1ccccc1)c1cc(C2CCCN(C(=O)CCc3ccccc3)C2)on1 (stereo not given)	none (no result: HCV inh, AmpC inh detg, AmpC no deterg)
CN(C)CCNC(=O)c1ccc(COc2ccc(Cl)cc2Cl)cc1	HCV inh 7.9µM | HCV inh confirm 16µM | HCV host tox inactive
CCn1c(=NC(=O)C2COc3ccccc3O2)sc2c(C)ccc(OC)c21 (stereo not given)	HCMV inh inconclusive, HCV inh inconclusive, FMDV antiviral inconclusive | HCV inh confirm 13µM | HCV host tox inactive
Cc1ccc(-c2csc(Cc3nc(-c4cc5ccccc5oc4=O)cs3)n2)cc1	HCMV inh -80, HCV inh 5µM (no result: FMDV antiviral) | HCV inh confirm 5µM | HCV host tox 6.3µM
Cc1cc(CSc2ccc(Cl)cc2)ccc1N	HCV inh 4µM (no result: AmpC inh detg, AmpC no deterg) | HCV inh confirm 6.3µM | HCV host tox inactive
CN1CCC(=C2c3ccccc3CCc3sccc32)CC1	HCV inh inconclusive, FMDV antiviral inconclusive (no result: HCMV inh) | HCV inh confirm 3.1µM | HCV host tox inactive
COc1ccc(N=Nc2c(C)[nH]c3ccccc23)cc1	HCV inh 7.1µM (no result: AmpC inh detg, AmpC no deterg) | HCV inh confirm 20µM | HCV host tox inactive
CCC(=O)N(Cc1ccco1)c1nc(-c2ccccc2)cs1	HCV inh inconclusive, AmpC inh detg inconclusive | HCV inh confirm inconclusive | HCV host tox inactive
Cc1ccc(NC2=C(Cl)C(=O)OC2OC(=O)c2ccco2)cc1C (stereo not given)	HCV inh inconclusive
